Data from PubChem BioAssay (NCI).
Values joined by “and” are separate entries in the source; they are usually repeats but may differ in a detail not shown here. Equal entries are not always repeated. This is part of a sample that, as a whole, favours compounds with a hit. Of some 83,000 tested, about 20% had one in any assay.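 The endpoint reported here, percent growth, reads 100 for growth as untreated, 0 for no net growth and -100 for all cells dead.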 Active and inactive are the calls of the source. The calls were made as follows: active = growth percent below 10; inactive = the rest.

Legend:
Experiment in all cases: NCI-60 one-dose screen, 48 h (100 = growth as untreated, 0 = no growth, -100 = all killed)
Conditions in all cases: 10 µM unless noted
UACC-62 melanoma = tested on: UACC-62 melanoma
TK-10 renal = tested on: TK-10 renal
SNB-19 CNS = tested on: SNB-19 CNS
UO-31 renal = tested on: UO-31 renal
HT29 colon = tested on: HT29 colon
PC-3 prostate = tested on: PC-3 prostate
SK-MEL-5 melanoma = tested on: SK-MEL-5 melanoma
LOX IMVI melanoma = tested on: LOX IMVI melanoma
SK-MEL-28 melanoma = tested on: SK-MEL-28 melanoma
SK-MEL-2 melanoma = tested on: SK-MEL-2 melanoma
SN12C renal = tested on: SN12C renal
ACHN renal = tested on: ACHN renal
CAKI-1 renal = tested on: CAKI-1 renal
CCRF-CEM leukemia = tested on: CCRF-CEM leukemia
MOLT-4 leukemia = tested on: MOLT-4 leukemia
SNB-75 CNS = tested on: SNB-75 CNS
U251 CNS = tested on: U251 CNS
A498 renal = tested on: A498 renal
EKVX NSCLC = tested on: EKVX NSCLC

CCOC(=O)/C(C#N)=C(/NNc1ccccc1)c1ccncc1C(=O)O
growth (UACC-62 melanoma): 61.3% [100 µM] (inactive) and 11.4% [100 µM] (inactive) | growth (TK-10 renal): 79.5% [100 µM] (inactive) and -58% [100 µM] (active)

C=CCCCCCCCCC(=O)[O-].C=CCCCCCCCCC(=O)[O-].[Zn+2]
growth (SNB-19 CNS): 100% (inactive) | growth (UO-31 renal): 80.7% (inactive)

CC(=O)c1cc2c(s1)C(=O)c1ccsc1C2=O
growth (UACC-62 melanoma): -54.1% [100 µM] (active) and -98.1% [100 µM] (active) | growth (TK-10 renal): -38.1% [100 µM] (active) and -100% [100 µM] (active)

CC1(C)CC2(C)OC(=N)C1(C#N)C2(C#N)C#N (stereo unspecified)
growth (UACC-62 melanoma): -92.9% [100 µM] (active) | growth (TK-10 renal): -89.5% [100 µM] (active) and -77.9% [100 µM] (active)

CCCCCCCCCc1cc(=O)c2c(O)cc(O)cc2o1
growth (UACC-62 melanoma): -88.9% [100 µM] (active) and -100% [100 µM] (active) | growth (TK-10 renal): -87.9% [100 µM] (active) and -100% [100 µM] (active)

CCCC(=O)Oc1c2ccsc2c(OC(=O)CCC)c2ccsc12
growth (UACC-62 melanoma): -75.3% [100 µM] (active) and -100% [100 µM] (active) | growth (TK-10 renal): -72.5% [100 µM] (active) and -100% [100 µM] (active)

Cc1nc2cc(Nc3nc(Cl)nc(Nc4ccc(F)cc4)n3)ccc2n1Cc1ccccc1
growth (HT29 colon): 94.5% (inactive) | growth (SNB-19 CNS): 92.4% (inactive) | growth (PC-3 prostate): 78.8% (inactive) | growth (SK-MEL-5 melanoma): 92.4% (inactive) | growth (UACC-62 melanoma): 82.4% (inactive) | growth (LOX IMVI melanoma): 43.3% (inactive) | growth (SK-MEL-28 melanoma): 106% (inactive) | growth (SK-MEL-2 melanoma): 111% (inactive) | growth (SN12C renal): 77.9% (inactive) | growth (UO-31 renal): 80.7% (inactive) | growth (TK-10 renal): 58.5% (inactive) | growth (ACHN renal): 36.2% (inactive) | growth (CAKI-1 renal): 87.7% (inactive) | growth (CCRF-CEM leukemia): 78.5% (inactive) | growth (MOLT-4 leukemia): 90.6% (inactive)

CC(=O)OC(C)c1cc2c(s1)C(=O)c1ccsc1C2=O (stereo unspecified)
growth (UACC-62 melanoma): -64.5% [100 µM] (active) and -100% [100 µM] (active) | growth (TK-10 renal): -61.4% [100 µM] (active) and -100% [100 µM] (active)

CCOC(=O)c1nc2cc(C(F)(F)F)ccc2nc1Nc1ccc(F)cc1
growth (UACC-62 melanoma): 33.3% [100 µM] (inactive) and -17.1% [100 µM] (active) | growth (TK-10 renal): 42.7% [100 µM] (inactive) and 3.59% [100 µM] (active)

COc1ccc(CC2c3cc(OC)c(OC)c(OC)c3CC[N+]2(C)C)cc1Oc1ccc(CC2c3cc4c(c(OC)c3CCN2C)OCO4)cc1 (stereo unspecified)
growth (UACC-62 melanoma): 80% [100 µM] (inactive) and 8.64% [100 µM] (active) | growth (TK-10 renal): 85.8% [100 µM] (inactive) and 47.5% [100 µM] (inactive)

CC(O)c1cc2c(s1)C(=O)c1c(C(C)O)csc1C2=O (stereo unspecified)
growth (UACC-62 melanoma): -61.9% [100 µM] (active) and -94.6% [100 µM] (active) | growth (TK-10 renal): -20.6% [100 µM] (active) and -88.8% [100 µM] (active)

Cc1c2c(c(O)c3c(O)cccc13)C(=O)C1(O)C(O)=C(C(=O)NCNc3ccc(C(N)=O)cn3)C(=O)C(N(C)C)C1C2 (stereo unspecified)
growth (UACC-62 melanoma): -54.4% [100 µM] (active) and -74.8% [100 µM] (active) | growth (TK-10 renal): -70% [100 µM] (active) and -74.7% [100 µM] (active)

C1CCC([PH+](C2CCCCC2)C2CCCCC2[PH+](C2CCCCC2)C2CCCCC2)CC1.[Au].[CH-]1CCCCC1CC1CCCC[N-]1 (stereo unspecified)
growth (SNB-75 CNS): 19.8% (inactive)

COc1c2c(c(OC)c3c1c(=O)c1ccccc1n3C)OCO2
growth (UACC-62 melanoma): -0.25% [100 µM] (active) | growth (TK-10 renal): 54.2% [100 µM] (inactive)

O=C1Nc2ccc(Cl)cc2/C1=N/N=C(c1ccccc1)c1ccccc1
growth (SNB-75 CNS): 74.5% (inactive) | growth (SNB-19 CNS): 62.7% (inactive) | growth (U251 CNS): 94.5% (inactive) | growth (PC-3 prostate): 86.2% (inactive) | growth (SK-MEL-5 melanoma): 99% (inactive) | growth (UACC-62 melanoma): 84.6% (inactive) | growth (LOX IMVI melanoma): 87.5% (inactive) | growth (SK-MEL-28 melanoma): 117% (inactive) | growth (SK-MEL-2 melanoma): 103% (inactive) | growth (SN12C renal): 93.7% (inactive) | growth (UO-31 renal): 63.9% (inactive) | growth (TK-10 renal): 111% (inactive) | growth (ACHN renal): 87.5% (inactive) | growth (CAKI-1 renal): 63% (inactive) | growth (CCRF-CEM leukemia): 92.7% (inactive) | growth (MOLT-4 leukemia): 93.3% (inactive)

Cc1ccc(/C=N/Nc2ccc3ccccc3n2)s1
growth (UACC-62 melanoma): 11.2% [100 µM] (inactive) and -100% [100 µM] (active) | growth (TK-10 renal): 50.5% [100 µM] (inactive) and 7.78% [100 µM] (active)

COc1cc(C(F)(F)F)ccc1-c1cc(-c2ccc(F)cc2)n[nH]1
growth (SNB-75 CNS): 74.4% (inactive) | growth (SNB-19 CNS): 77.9% (inactive) | growth (U251 CNS): 80% (inactive) | growth (PC-3 prostate): 76% (inactive) | growth (UACC-62 melanoma): 83.9% (inactive) | growth (SK-MEL-28 melanoma): 102% (inactive) | growth (SK-MEL-2 melanoma): 118% (inactive) | growth (SN12C renal): 85.2% (inactive) | growth (ACHN renal): 77% (inactive) | growth (CAKI-1 renal): 78.4% (inactive) | growth (A498 renal): 95.1% (inactive) | growth (CCRF-CEM leukemia): 89.8% (inactive) | growth (MOLT-4 leukemia): 91.2% (inactive)

ClC(Cl)(Cl)C1CCOC1n1nnc2ccccc21 (stereo unspecified)
growth (UACC-62 melanoma): 65.4% [100 µM] (inactive) and 12.8% [100 µM] (inactive) | growth (TK-10 renal): 73% [100 µM] (inactive) and 16.8% [100 µM] (inactive)

CN(C)C(=S)SCN1C(=O)c2ccc([N+](=O)[O-])cc2S1(=O)=O
growth (SNB-75 CNS): 99.9% (inactive) | growth (SNB-19 CNS): 94.3% (inactive) | growth (U251 CNS): 93.5% (inactive) | growth (SK-MEL-5 melanoma): 101% (inactive) | growth (UACC-62 melanoma): 92.2% (inactive) | growth (LOX IMVI melanoma): 92.9% (inactive) | growth (SK-MEL-28 melanoma): 109% (inactive) | growth (SK-MEL-2 melanoma): 112% (inactive) | growth (EKVX NSCLC): 93.7% (inactive) | growth (SN12C renal): 93.1% (inactive) | growth (UO-31 renal): 83.1% (inactive) | growth (TK-10 renal): 108% (inactive) | growth (CAKI-1 renal): 96% (inactive) | growth (A498 renal): 92.6% (inactive) | growth (CCRF-CEM leukemia): 50.6% (inactive) | growth (MOLT-4 leukemia): 91.6% (inactive)

Cc1cc[n+](CCc2ccccc2)cc1
growth (U251 CNS): 97.2% (inactive) | growth (SK-MEL-5 melanoma): 92.7% (inactive) | growth (SK-MEL-2 melanoma): 107% (inactive) | growth (EKVX NSCLC): 80.6% (inactive)

CC(C)(C)O/N=C/c1cc(NC(=S)c2ccsc2)ccc1Cl
growth (UACC-62 melanoma): -90.7% [100 µM] (active) and -85.1% [100 µM] (active) | growth (TK-10 renal): -90.2% [100 µM] (active) and -20.8% [100 µM] (active)

O=C(O)c1cnccc1-c1cc(=O)[nH]n1-c1ccccc1
growth (UACC-62 melanoma): 17.3% [100 µM] (inactive) and 7.35% [100 µM] (active) | growth (TK-10 renal): 53.2% [100 µM] (inactive) and -7.14% [100 µM] (active)

Cc1ccc(C(=O)O[C@H](C(=O)O)[C@H](OC(=O)c2ccc(C)cc2)C(=O)O)cc1
growth (SNB-19 CNS): 102% (inactive) | growth (UO-31 renal): 85.1% (inactive)

O=C(N/N=C/c1ccc(OC(F)F)c(OC2CCCC2)c1)c1cnn2c1NC(c1ccccc1)C2 (stereo unspecified)
growth (HT29 colon): 81.7% (inactive) | growth (SNB-19 CNS): 79.9% (inactive) | growth (U251 CNS): 82.1% (inactive) | growth (PC-3 prostate): 61.7% (inactive) | growth (SK-MEL-5 melanoma): 70.9% (inactive) | growth (UACC-62 melanoma): 71.2% (inactive) | growth (LOX IMVI melanoma): 68.1% (inactive) | growth (SK-MEL-28 melanoma): 88.7% (inactive) | growth (SK-MEL-2 melanoma): 90.7% (inactive) | growth (EKVX NSCLC): 91.5% (inactive) | growth (SN12C renal): 87.1% (inactive) | growth (UO-31 renal): 65.1% (inactive) | growth (TK-10 renal): 91.9% (inactive) | growth (ACHN renal): 82.3% (inactive) | growth (CAKI-1 renal): 62.6% (inactive) | growth (CCRF-CEM leukemia): 78.7% (inactive) | growth (MOLT-4 leukemia): 54.7% (inactive)
